In PubChem BioAssay (Tox21):
Results filed as inconclusive are left out. Where a call stands in place of a potency, no number is given. Activity calls are given as the source filed them. The call rests on the fitted dose curve; in most records, active means well fitted inhibition curve with a large enough effect in the signal ratio in the repeat runs (not every such curve was filed as active); inconclusive means weak or mixed curves; inactive means flat fitted curve, though single readings scatter; the % refers to the signal ratio.

molecular target: Progesterone receptor (Homo sapiens) (UniProt P06401); test: qHTS assay to identify small molecule antagonists of the progesterone receptor (PR) signaling pathway (AID 1346795); conditions: PR-UAS-bla HEK293T, beta-lactamase FRET ratio, 16 h; series mostly up to 92.4 µM
Excerpt: National Center for Advancing Translational Sciences [NCATS]
NIH Chemical Genomics Center [NCGC]
U.S. Environmental Protection Agency [EPA]
National Institutes of Environmental Health Sciences [NIEHS]
National Toxicology Program [NTP]
U.S. Food and Drug Administration [FDA]
Progesterone receptor (PR), a nuclear hormone receptor, plays an important role in development, metabolic homeostasis and reproduction. […] Endocrine disrupting chemicals (EDCs) and their interactions with steroid hormone receptors like PR causes disruption of normal endocrine function. To identify the compounds that inhibit PR signaling, a PR-UAS-bla GripTite cell line i.e. PR-UAS-bla HEK293T (Invitrogen, Carlsbad, CA, USA) containing a beta-lactamase reporter gene under the control of an Upstream Activator Sequence (UAS) was used to screen Tox21 10K compound library.
Tox21 Assay Protocol Summary:
PR-UAS-bla HEK293T cells were dispensed at 3,000 cells/4 uL of assay medium containing 2% charcoal stripped FBS per well into black wall/clear-bottom 1536-well plates using a Multidrop Combi (ThermoFisher Scientific, Waltham, MA) dispenser. After the assay plates were incubated at a 37C and 5% CO2 for 6 hr, 23 nL of compounds dissolved in DMSO, positive controls or DMSO only was transferred to the assay plate by a Pintool station (Kalypsys, San Diego, CA), followed by addition of 1 uL (1nM as final concentration) of Promegestone (R5020) in assay medium using a BioRAPTR FRD (Flying Reagent Dispenser, Aurora Discovery, San Diego, CA). The plates were incubated at 37C and 5% CO2 for 16 hr. Then 1 uL of LiveBLAzer B/G FRET substrate was added using a FRD. After the plates were incubated at room temperature for 2 hours, fluorescence intensity was measured by an Envision plate reader (PerkinElmer, Shelton, CT).
Potency means the concentration at half of the fitted maximal effect.

Chain of Progesterone receptor (Homo sapiens) (P06401 whole entry, looked up): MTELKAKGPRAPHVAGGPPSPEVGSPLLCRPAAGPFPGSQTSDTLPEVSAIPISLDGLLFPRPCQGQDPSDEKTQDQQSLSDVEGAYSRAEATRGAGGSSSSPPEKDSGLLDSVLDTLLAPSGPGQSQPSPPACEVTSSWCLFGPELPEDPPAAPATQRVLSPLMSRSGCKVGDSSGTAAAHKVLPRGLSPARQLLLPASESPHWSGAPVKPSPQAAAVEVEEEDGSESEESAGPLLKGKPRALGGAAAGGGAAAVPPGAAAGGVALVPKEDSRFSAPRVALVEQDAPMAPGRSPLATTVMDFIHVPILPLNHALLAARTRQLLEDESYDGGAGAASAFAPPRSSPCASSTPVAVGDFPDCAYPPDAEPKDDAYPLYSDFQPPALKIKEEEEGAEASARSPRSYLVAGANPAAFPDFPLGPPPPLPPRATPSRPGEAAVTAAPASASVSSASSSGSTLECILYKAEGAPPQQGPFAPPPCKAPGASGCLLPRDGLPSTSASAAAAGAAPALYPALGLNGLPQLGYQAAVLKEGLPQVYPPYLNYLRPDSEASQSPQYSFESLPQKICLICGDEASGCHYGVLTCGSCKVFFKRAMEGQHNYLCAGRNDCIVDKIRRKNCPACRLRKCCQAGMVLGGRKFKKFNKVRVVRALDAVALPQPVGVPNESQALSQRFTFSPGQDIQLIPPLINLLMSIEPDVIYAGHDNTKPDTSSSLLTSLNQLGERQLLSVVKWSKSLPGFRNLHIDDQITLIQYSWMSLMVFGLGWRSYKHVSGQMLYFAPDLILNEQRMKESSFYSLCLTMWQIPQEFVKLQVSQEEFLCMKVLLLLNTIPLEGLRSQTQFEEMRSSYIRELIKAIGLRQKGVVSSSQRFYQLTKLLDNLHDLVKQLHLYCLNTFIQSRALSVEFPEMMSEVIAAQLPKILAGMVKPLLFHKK

SMILES	Potency
C1CCC2OC2C1 (stereo not given)	inactive
COc1ccc2[nH]c(S(=O)Cc3ncc(C)c(OC)c3C)nc2n1 (stereo not given)	inactive
CC[C@H](C)[C@H](N)C(=O)O	inactive
CN1CCC(=C2c3ccccc3C=Cc3ccccc32)CC1	inactive
N=C(N=C(N)N)N1CCOCC1	inactive
O=C(c1ccc(O)cc1)c1ccc(O)cc1	48.6 µM (active)
S=C(S)NCCNC(=S)S	inactive
CCCCOc1cc(C(=O)OCCN(CC)CC)ccc1N	inactive
O=C(Nc1ccccc1)OCC(CN1CCCCC1)OC(=O)Nc1ccccc1 (stereo not given)	23.7 µM (active)
CC(=O)O[C@H]1C[C@@H]2CC[C@@H]3[C@H](CC[C@@]4(C)[C@H]3C[C@H]([N+]3(C)CCCCC3)[C@@H]4OC(C)=O)[C@@]2(C)C[C@@H]1N1CCCCC1	inactive
CC(C)CC=O	inactive
CC(=O)O[C@@H]1C(=O)O[C@@H]2[C@H]1OC(=O)[C@@H]2OC(C)=O	inactive
CC(Cc1cccc(C(F)(F)F)c1)NCCOC(=O)c1ccccc1 (stereo not given)	inactive
COCCO	inactive
COCCCCCCCCOCCC[Si](C)(O[Si](C)(C)C)O[Si](C)(C)C	inactive
CC(C)CCCC(C)CCO (stereo not given)	inactive
C=CC[N+]1([C@H]2C[C@H]3[C@@H]4CC[C@H]5C[C@H](OC(C)=O)[C@@H](N6CCCCC6)C[C@]5(C)[C@H]4CC[C@]3(C)[C@H]2OC(=O)CC)CCCCC1	inactive
Cc1ccccn1	inactive
COc1ccccc1OC(=O)Oc1ccccc1OC	26.6 µM (active)
O=C1[C@H](CC[C@H](O)c2ccc(F)cc2)[C@@H](c2ccc(O)cc2)N1c1ccc(F)cc1	23.7 µM (active)

SMILES	Potency
Cc1nc2ccccc2n1Cc1ccc(Cl)cc1	13.3 µM (active)
CN(C)C/C=C(/c1ccc(Br)cc1)c1cccnc1	inactive
Nc1nc(N)c(-c2ccccc2)s1	inactive
CC(=O)/C=C/C1C(C)=CCCC1(C)C (stereo not given)	inactive
CC(CN)CCCN (stereo not given)	inactive
O=C(CC(=O)c1ccccc1)c1ccccc1	65.7 µM (active)
CCCCCCc1ccc(N)cc1	inactive
CC(C)CCCCCCOC(=O)c1ccc(C(=O)OCCCCCCC(C)C)c(C(=O)OCCCCCCC(C)C)c1	inactive
CC[C@]12CCCN3CCc4c(n(c5ccccc45)C(=O)C1)[C@@H]32	13.3 µM (active)
CCCCCOC(=O)COc1cc(N2C(=O)C3=C(CCCC3)C2=O)c(F)cc1Cl	inactive
Cc1ncsc1CCO	inactive
CN(c1nccc(=O)[nH]1)C1CCN(c2nc3ccccc3n2Cc2ccc(F)cc2)CC1	inactive
Cc1cccc(C(C)(C)C)c1O	inactive
CCCC(=O)OCC	inactive
CCCCCc1ccc(N)cc1	inactive
CCCCCCCCCO	inactive
CCN(CC)CCc1nc(-c2ccccc2)no1	inactive
CCCCCCCCCCCCCCCBr	inactive
CC(=O)OCCc1ccccc1	inactive
COC(=O)C(C)=O	inactive
